Compound activity: PubChem, The Scripps Research Institute Molecular Screening Center
CHRM1 agonist – agonists of human M1 muscarinic receptor. CHO-K1 hM1, Fluo-8 calcium fluorescence, agonist mode; 0% DMSO, 100% acetylcholine EC100. activation, % at 3 µM. 360,000 tested, 0.33% active. AID 588814;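 active = activation above the run's mean compound activation plus 3 SD, cut at about 16% in these data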;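 also: peak over basal fluorescence ratio within a 140 s kinetic read after compound addition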
Target sequence (P11229 whole entry, looked up): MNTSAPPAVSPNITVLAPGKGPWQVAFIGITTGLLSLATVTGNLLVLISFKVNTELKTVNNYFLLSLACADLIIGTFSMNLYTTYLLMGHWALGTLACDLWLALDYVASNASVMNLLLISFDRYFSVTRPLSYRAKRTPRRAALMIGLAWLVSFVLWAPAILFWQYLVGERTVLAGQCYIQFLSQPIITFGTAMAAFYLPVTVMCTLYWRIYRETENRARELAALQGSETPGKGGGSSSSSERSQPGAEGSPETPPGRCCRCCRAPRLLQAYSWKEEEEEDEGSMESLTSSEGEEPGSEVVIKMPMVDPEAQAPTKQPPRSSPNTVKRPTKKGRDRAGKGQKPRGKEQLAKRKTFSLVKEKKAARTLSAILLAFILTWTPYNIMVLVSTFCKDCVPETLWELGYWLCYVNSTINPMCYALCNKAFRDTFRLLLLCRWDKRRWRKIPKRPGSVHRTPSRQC
CHO-K1 Ca PAM – M1 PAM counterscreen hit in parental CHO-K1 cells; activation, % at 3 µM; ATP EC20, Fluo-8 calcium fluorescence; 0% at ATP EC20, 100% at ATP max; 360,000 tested, 0.02% active;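 active = activation above the run cutoff, the mean activation of all test compounds plus 3 SD, cut at about 40% in these data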;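 also: peak over basal fluorescence ratio in a 140 s read after ATP addition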
CHRM1 antagonist – blocks human M1 muscarinic receptor. P11229. CHO-K1 hM1, Fluo-8 calcium fluorescence, ACh EC80 antagonist. inhibition, % at 3 µM. 360,000 tested, 1.3% active. AID 588852;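 active = percent inhibition above its own plate's cutoff, namely the mean of that plate's compound wells plus 3 SD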;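 also: peak over basal fluorescence ratio during 140 s after agonist addition; 0% = ACh EC80 plus DMSO and 100% = DMSO alone without agonist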
CHO-K1 Ca antag – counter-screen for M1 antagonists: effect in parental CHO-K1 cells; ATP-induced calcium, Fluo-8 fluorescence; inhibition, % at 3 µM; 360,000 tested, 0.6% active; AID 602250;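 active = inhibition above a per-plate cutoff, the plate's mean sample inhibition plus 3 SD, cut at about 24% in these data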;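 also: 0% = DMSO plus EC80 ATP and 100% = DMSO alone without ATP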
CHO-K1 Ca ag – M1 agonist counterscreen hit in parental CHO-K1 cells | Fluo-8 calcium fluorescence; scaled to maximal ATP response, vehicle zero | activation, % at 3 µM | 360,000 tested, 0.48% active; in the data active = activation above about 15%;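 also: untransfected CHO-K1 host cells lacking M1 receptor as counterscreen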
CHRM1 PAM – potentiates human M1 receptor response to acetylcholine; activation, % at 3 µM; P11229; CHO-K1 hM1, Fluo-8 calcium fluorescence, ACh EC20; 0% = ACh EC20, 100% = maximal ACh; AID 588819; 360,000 tested, 0.088% active; in the data active = activation above about 19%, passing the limit was not always enough
Starred values were filed as active, the others as inactive; . = no result shown; ! = not active in a repeat. This is a sample that favours compounds with a hit; in the whole collection about 2.4% have one here.

SMILES	CHRM1 agonist	CHO-K1 Ca PAM	CHRM1 antagonist	CHO-K1 Ca antag	CHO-K1 Ca ag	CHRM1 PAM
OC(CN1CCCC(C(F)(F)F)C1)c1ccccc1 (stereo unspecified)	2	-8	-32	-18	0	34*
Cc1nc2ccccn2c1-c1csc(NCc2ccco2)n1	-1	-8	-3	-2	5	4
CC(C)(C)c1ccc(S(=O)(=O)Nc2ccc(Cc3ccncc3)cc2)cc1	-2	8	62*	24*	11	-22
CCc1cccc(C)c1NC(=O)c1cc(=O)[nH]c2ccc(S(=O)(=O)N3CCOCC3)cc12	-5	-3	-9	-6	0	10
COc1ccc(N2CCN(C(CNC(C)=O)c3ccc4c(c3)OCO4)CC2)cc1 (stereo unspecified)	1	-14	-5	-4	0	15
CCOC(=O)C1CCN(Cc2cccc(Oc3ccc(Cl)cc3)c2)CC1	-11	3	28*	-9	0	-25
O=C(NCCc1ccccc1F)C1CCC(=O)N(CCCN2CCCC2=O)C1 (stereo unspecified)	-1	-5	-20	-11	0	12
COc1ccc(N2CCN(CCC(O)c3ccc4ccccc4c3)CC2)cc1 (stereo unspecified)	2	-4	3	-6	3	11
O=C(c1cc(Cl)cc(Cl)c1)N1CCC(=O)N([C@H](COCc2ccccc2)Cc2ccccc2)CC1	.	7	.	-30	1	.
COc1ccc(CN(C)C(C)C(=O)Nc2ccc(S(=O)(=O)N3CCCCC3)cc2)c(OC)c1 (stereo unspecified)	-7	-6	91*	-6	0	-31
CC(=O)Nc1ccc(Br)c2ccccc12	-4	10	2	-2	0	2
CC(C)C(=O)Nc1ccc2c(c1)nc(CCN1CCCCC1)n2C	-11	7	-8	1	1	6
COc1ccccc1NC(=O)CN(c1ccccc1)S(=O)(=O)c1ccccc1	-1	11	-2	-9	1	5
CCc1cccc(C)c1NC(=O)C1CCCN1C(=O)NCc1ccccc1 (stereo unspecified)	-4	1	-10	-9	1	12
S=C(Nc1ccc(Cl)c(Cl)c1)NC1CCN(Cc2ccccc2)CC1	17*	14	6	24*	12	11
CCS(=O)(=O)N1CCC(N2CCC(C)CC2)CC1	-4	16	-15	-6	0	12
CC1(C(=O)NCc2ccccc2)CCC(=O)N1CCc1c[nH]c2ccccc12 (stereo unspecified)	-3	-9	22	31*	1	-10
C[C@H]1CN([C@@H](C)CO)S(=O)(=O)c2ccc(Br)cc2O[C@@H]1CN(C)C(=O)Cc1ccccc1	-7	20	-11	-6	1	3
CC(=O)Nc1cccc(C(=O)/C=C/c2ccc(N(C)C)cc2)c1	113*	-13	55*	44*	87*	-28
CCOC(=O)c1cccc(C2=CC(=O)C[C@H](c3ccc(OC)c(OC)c3)C2)c1	0	4	8	-18	7	-13
COc1ccc(N2CCN(c3oc(-c4ccc(OC)c(OC)c4)nc3C#N)CC2)cc1	-1	16	-10	-6	2	8
O=C(C[n+]1cc(-c2ccc(F)cc2)n2c1CCC2)N1c2ccccc2Sc2ccccc21	-7	27	96*	-12	1	-25
CC1CCC(C(C)C)C(OC(=O)Cn2c(-c3ccccc3)[n+](C)c3ccccc32)C1 (stereo unspecified)	-7	14	43*!	12	6	-17
COc1ccc(-c2nnc3ccc(SCC(=O)Nc4nccs4)nn23)cc1OC	-9	15	6	3	7	-1
COc1ccc(S(=O)(=O)N2CCN(c3cnccn3)CC2)cc1OC	-1	28	-24	-19	1	10
SMILES	CHRM1 agonist	CHO-K1 Ca PAM	CHRM1 antagonist	CHO-K1 Ca antag	CHO-K1 Ca ag	CHRM1 PAM
CCn1c(C)nc2cc(C(=O)OC(C(F)(F)C(F)F)C(F)(F)C(F)F)ccc21	1	-11	29*	45*	14	-12
Oc1ccc(C[C@H]2CNC(=S)N2CC2CCCN2C[C@H](Cc2ccccc2)N2C[C@H](Cc3ccc(O)cc3)N(CCc3ccccc3)C2=S)cc1 (stereo partly specified)	8	6	-1	-16	0	11
N#Cc1ccccc1S(=O)(=O)N1CCN(C(=O)C2CC(=O)N(c3ccc4c(c3)OCCO4)C2)CC1 (stereo unspecified)	-9	-10	-4	-9	0	1
Fc1ccc(CN2CCN(C(c3ccccc3)c3ccccc3)CC2)cc1	-8	1	36*	-7	0	-27
CCOC(=O)C1CCCN(C(=O)CSc2ccc(Br)cc2)C1 (stereo unspecified)	-7	-10	5	18	0	-1
CN(Cc1ccco1)S(=O)(=O)c1cc(F)ccc1CN1C(=O)c2cccnc2C1=O	-1	19	0	-13	3	2
NC1=NC[C@H](Cc2ccc(O)cc2)N1CCC12CC3CC(CC(C3)C1)C2	-9	-2	37*	-12	0	-26
Cc1ccc(Cl)cc1NC(=O)c1cc(NC(=O)C2CCCCC2C(=O)O)ccc1N1CCOCC1 (stereo unspecified)	-3	7	9	-13	1	1
CC(C)(C)c1ccc(S(=O)(=O)NC(=O)C2(C)CCN2C(=O)C2(c3ccc(Cl)cc3)CC2)cc1 (stereo unspecified)	6	-8	-8	14	0	12
CC(=O)Nc1ccc(NC(=O)COC(=O)c2c3c(nc4ccccc24)CCN(Cc2ccccc2)C3)cc1	3	-9	45*	5	6	-23
COc1ccc(C(=O)Nc2c3c(nn2-c2ccc([N+](=O)[O-])cc2)CS(=O)(=O)C3)cc1	4	1	-2	8	18*	3
CCOc1ccc(N(Cc2cc3cc(C)ccc3[nH]c2=O)S(=O)(=O)c2ccccc2)cc1	-2	11	-1	-5	1	3
Cc1ccc(S(=O)(=O)N2CCN(CCOc3cccc(C)c3)CC2)cc1	-4	15	-5	-22	0	11
CCN(CC)CCNC(=O)c1ccc(NC(C)=O)cc1	-2	11	-18	-1	1	-1
CC(NC(=O)Nc1ccc([N+](=O)[O-])cc1)C(c1cccs1)N1CCCC1 (stereo unspecified)	16	2	7	12	25*	-4
O=C1Nc2c(ccc(Cl)c2Cl)C(=O)C1(F)c1ccccc1 (stereo unspecified)	-4	17	-2	-1	3	2
CN(C)CC/C=C1\c2cc(Cl)ccc2Sc2cc(F)c(F)cc21	-5	15	100*	-2	2	-27
